# PubChem BioAssay (EPA / NIEHS)
# Calls of active or inactive are those of the source. Rule for the calls: active = hit-call score of the fitted dose curve at least 0.9, where 1 is the maximum; inactive = score below 0.9.
# Columns and labels:
# Conditions in all cases: mRNA level, 48 h; actives raise or lower the signal
# [1] = read-out: Apolipoprotein A-V (APOA5) gene, APOA5 (gene 116519); test: LTEA_HepaRG_APOA5: Life Technologies and Expression Analysis (LTEA) Assay for Apolipoprotein A-V (APOA5) gene using HepaRG (AID 2283474)
# How it was run: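 Differentiated human HepaRG cells were exposed in duplicate for 48 h to eight half-log concentrations from 100 uM in 0.5% DMSO. APOA5 mRNA was quantified by TaqMan qRT-PCR, normalized to ACTB, GAPDH and POLR2A, and fitted bidirectionally against DMSO.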
# [2] = read-out: Apoptosis regulator Bcl-2 (Homo sapiens) (UniProt P10415); test: LTEA_HepaRG_BCL2: Life Technologies and Expression Analysis (LTEA) Assay for Bcl-2 gene using HepaRG (AID 2283475)
# How it was run: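 qRT-PCR read-out (Fluidigm TaqMan) of BCL2 transcript, normalised to three housekeeping genes, after 48 h chemical exposure of HepaRG cells; 8-point half-log series, top 100 uM, 0.5% DMSO vehicle. Gain or loss of signal fitted relative to DMSO baseline.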
# [3] = read-out: Bcl-2 (BID) gene, BID (gene 637); test: LTEA_HepaRG_BID: Life Technologies and Expression Analysis (LTEA) Assay for Bcl-2 (BID) gene using HepaRG (AID 2283476)
# How it was run: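 HepaRG, 48 h exposure, 8-pt half-log series, top 100 uM, 0.5% DMSO vehicle, duplicates. Readout: BID mRNA by TaqMan qRT-PCR; housekeeping-normalized; bidirectional curve fit vs DMSO baseline.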
# [4] = read-out: Caspase-3 (Homo sapiens) (UniProt P42574); test: LTEA_HepaRG_CASP3: Life Technologies and Expression Analysis (LTEA) Assay for cysteine-aspartic acid protease (CASP3) using HepaRG (AID 2283477)
# How it was run: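 Differentiated human HepaRG cells in serum-free induction medium were exposed 48 h to 8-point half-log concentrations from 100 uM (0.5% DMSO vehicle). CASP3 mRNA was measured by qRT-PCR, normalised to ACTB, GAPDH and POLR2A, with bidirectional fitting against DMSO.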
# [5] = read-out: Cytochrome P450 (CYP24A1), CYP24A1 (gene 1591); test: LTEA_HepaRG_CYP24A1: Life Technologies and Expression Analysis (LTEA) Assay for Cytochrome P450 (CYP24A1) using HepaRG (AID 2283478)
# How it was run: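 Differentiated HepaRG cells, pre-cultured 48 h, were exposed in duplicate for 48 h in serum-free induction medium to 8 half-log concentrations (top 100 uM, 0.5% DMSO). CYP24A1 mRNA was quantified by TaqMan qRT-PCR, normalized to ACTB/GAPDH/POLR2A, fitted bidirectionally versus DMSO.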
# [6] = read-out: Cytochrome P450 (CYP1A2), CYP1A2 (gene 1544); test: LTEA_HepaRG_CYP1A2: Life Technologies and Expression Analysis (LTEA) Assay for Cytochrome P450 (CYP1A2) using HepaRG (AID 2283479)
# How it was run: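 Differentiated human HepaRG cells in serum-free induction medium were exposed in duplicate for 48 h to 8-point half-log concentrations up to 100 uM in 0.5% DMSO. CYP1A2 mRNA measured by qRT-PCR, normalized to ACTB, GAPDH, POLR2A; bidirectional fit vs DMSO.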
# [7] = read-out: cysteine-aspartic acid protease (CASP8), CASP8 (gene 841); test: LTEA_HepaRG_CASP8: Life Technologies and Expression Analysis (LTEA) Assay for cysteine-aspartic acid protease (CASP8) using HepaRG (AID 2283480)
# How it was run: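 CASP8 transcript measured by TaqMan qRT-PCR with ACTB/GAPDH/POLR2A normalization, after 48 h chemical exposure of HepaRG cells in serum-free induction medium. Eight concentrations, top 100 uM, half-log steps, 0.5% DMSO vehicle; fits in both directions versus DMSO.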
# [8] = read-out: Cytochrome P450 (CYP2B6), CYP2B6 (gene 1555); test: LTEA_HepaRG_CYP2B6: Life Technologies and Expression Analysis (LTEA) Assay for Cytochrome P450 (CYP2B6) using HepaRG (AID 2283481)
# How it was run: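 Differentiated HepaRG cells, serum-free induction medium, exposed 48 h in duplicate to 8-point half-log concentrations from 100 uM in 0.5% DMSO. CYP2B6 mRNA by qRT-PCR, normalized to ACTB, GAPDH, POLR2A; bidirectional fit versus DMSO.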
# [9] = read-out: Cytochrome P450 2C19 (Homo sapiens) (UniProt P33261); test: LTEA_HepaRG_CYP2C19: Life Technologies and Expression Analysis (LTEA) Assay for CYP2C19 using HepaRG (AID 2283482)
# How it was run: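 Differentiated human HepaRG cells were exposed for 48 h in serum-free induction medium to 8 concentrations (top 100 uM, half-log steps, 0.5% DMSO). CYP2C19 mRNA was measured by qRT-PCR, normalized to ACTB/GAPDH/POLR2A, and fitted bidirectionally against DMSO.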
# [10] = read-out: CYP2C8 (gene 1558); test: LTEA_HepaRG_CYP2C8: Life Technologies and Expression Analysis (LTEA) Assay for CYP2C8 using HepaRG (AID 2283483)
# How it was run: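 CYP2C8 expression measured by TaqMan qRT-PCR and normalized to three housekeeping genes. HepaRG cultures were treated for 48 h with an eight-point half-log series topping at 100 uM, vehicle 0.5% DMSO, duplicates; fitted both directions against DMSO.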
# Apoptosis regulator Bcl-2 (Homo sapiens), sequence (P10415 whole entry, looked up): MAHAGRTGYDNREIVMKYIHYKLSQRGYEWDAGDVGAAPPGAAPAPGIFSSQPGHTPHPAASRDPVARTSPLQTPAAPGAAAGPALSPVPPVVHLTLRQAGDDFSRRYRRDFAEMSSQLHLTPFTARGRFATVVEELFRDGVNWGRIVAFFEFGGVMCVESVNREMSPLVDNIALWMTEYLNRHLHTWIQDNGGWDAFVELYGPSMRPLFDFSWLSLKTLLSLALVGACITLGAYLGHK
# Cytochrome P450 2C19 (Homo sapiens), sequence (P33261 whole entry, looked up): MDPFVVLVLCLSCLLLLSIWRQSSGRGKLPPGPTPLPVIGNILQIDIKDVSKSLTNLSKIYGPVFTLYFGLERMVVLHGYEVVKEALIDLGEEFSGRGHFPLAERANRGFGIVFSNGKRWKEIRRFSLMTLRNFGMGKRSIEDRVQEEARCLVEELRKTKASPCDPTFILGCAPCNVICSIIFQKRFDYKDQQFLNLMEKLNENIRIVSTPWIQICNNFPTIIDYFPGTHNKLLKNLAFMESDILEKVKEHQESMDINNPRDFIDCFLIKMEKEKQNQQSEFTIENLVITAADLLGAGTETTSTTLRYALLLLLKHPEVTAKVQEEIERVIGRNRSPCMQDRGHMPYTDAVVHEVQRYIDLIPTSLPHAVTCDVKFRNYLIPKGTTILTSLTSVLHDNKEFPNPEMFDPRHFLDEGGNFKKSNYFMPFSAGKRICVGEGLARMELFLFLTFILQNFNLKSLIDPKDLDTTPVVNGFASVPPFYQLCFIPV
# Caspase-3 (Homo sapiens), sequence (P42574 whole entry, looked up): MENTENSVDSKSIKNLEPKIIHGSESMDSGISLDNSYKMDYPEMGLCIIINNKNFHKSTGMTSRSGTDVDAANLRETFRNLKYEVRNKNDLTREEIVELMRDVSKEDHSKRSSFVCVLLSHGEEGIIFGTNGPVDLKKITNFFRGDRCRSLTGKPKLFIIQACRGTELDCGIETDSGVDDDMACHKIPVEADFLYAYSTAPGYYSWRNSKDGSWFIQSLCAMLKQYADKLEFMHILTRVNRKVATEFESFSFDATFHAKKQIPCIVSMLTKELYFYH
smiles,measurement,setting,value
CCN(C(=O)c1cc(C)cc(OC[C@H](C)Nc2ccncc2)c1)C(C)C,AC50,[1],55 µM (active)
same,outcome,[2],inactive
same,AC50,[3],143 nM (active)
same,AC50,[4],19.6 µM (active)
same,outcome,[5],inactive
same,AC50,[6],12.7 µM (active)
same,outcome,[7],inactive
same,AC50,[8],7.91 µM (active)
same,AC50,[9],8.16 µM (active)
same,AC50,[10],58.4 µM (active)
CC(=O)c1ccc2c(c1)[C@H](NC(=O)c1ccc(F)cc1)[C@@H](O)C(C)(C)O2,outcome,[1],inactive
same,outcome,[2],inactive
same,outcome,[3],inactive
same,outcome,[4],inactive
same,outcome,[5],inactive
same,outcome,[6],inactive
same,outcome,[7],inactive
same,AC50,[8],68.4 µM (active)
same,AC50,[9],16.3 µM (active)
same,outcome,[10],inactive
O=C1CCC(N2C(=O)c3ccccc3C2=O)C(=O)N1 (configuration not stated),outcome,[1],inactive
same,outcome,[2],inactive
same,outcome,[3],inactive
same,outcome,[4],inactive
same,outcome,[5],inactive
same,outcome,[6],inactive
same,outcome,[7],inactive
same,outcome,[8],inactive
same,outcome,[10],inactive
O=C(O)CC(O)C(=O)O (configuration not stated),outcome,[1],inactive
same,outcome,[2],inactive
same,outcome,[3],inactive
same,outcome,[4],inactive
same,outcome,[5],inactive
same,outcome,[6],inactive
same,outcome,[7],inactive
same,outcome,[8],inactive
same,outcome,[9],inactive
same,outcome,[10],inactive
COCCOCCOCCOC,outcome,[1],inactive
same,outcome,[2],inactive
same,outcome,[3],inactive
same,outcome,[4],inactive
same,outcome,[5],inactive
same,outcome,[6],inactive
same,outcome,[7],inactive
same,outcome,[8],inactive
same,outcome,[10],inactive
CCOC(=O)CC(CC(=O)OCC)(OC(C)=O)C(=O)OCC,outcome,[1],inactive
same,outcome,[2],inactive
same,outcome,[3],inactive
same,outcome,[4],inactive
same,outcome,[5],inactive
same,AC50,[6],20.5 µM (active)
same,outcome,[7],inactive
same,outcome,[8],inactive
same,outcome,[10],inactive
CC(C)c1cccc(C(C)C)c1N1C(=O)c2ccc(O)cc2C1=O,outcome,[1],inactive
same,AC50,[2],86.2 µM (active)
same,outcome,[3],inactive
same,outcome,[4],inactive
same,outcome,[5],inactive
same,outcome,[6],inactive
same,outcome,[7],inactive
same,AC50,[8],88.6 µM (active)
same,outcome,[10],inactive
CCC(C)(C)C(=O)O[C@H]1C[C@@H](C)C=C2C=C[C@H](C)[C@H](CC[C@@H]3C[C@@H](O)CC(=O)O3)[C@H]21,outcome,[1],inactive
same,outcome,[2],inactive
same,outcome,[3],inactive
same,outcome,[4],inactive
same,outcome,[7],inactive
CC(C)(O)c1coc(S(=O)(=O)NC(=O)Nc2c3c(cc4c2CCC4)CCC3)c1,outcome,[1],inactive
same,outcome,[2],inactive
same,outcome,[4],inactive
same,outcome,[5],inactive
same,AC50,[6],50 µM (active)
same,outcome,[7],inactive
same,AC50,[8],2.62 µM (active)
same,outcome,[10],inactive
CCCCCCCCO,outcome,[1],inactive
same,outcome,[2],inactive
same,outcome,[3],inactive
same,outcome,[4],inactive
same,outcome,[5],inactive
same,outcome,[6],inactive
same,outcome,[7],inactive
same,outcome,[8],inactive
same,outcome,[10],inactive
CCOCCOCCOCCO,outcome,[1],inactive
same,outcome,[2],inactive
same,outcome,[3],inactive
same,outcome,[4],inactive
same,outcome,[5],inactive
same,outcome,[6],inactive
same,outcome,[7],inactive
same,outcome,[8],inactive
same,outcome,[10],inactive
